Results published in publication PMC4336329 (PLoS ONE, 2015).
Out of some 310,000 compounds screened, about 14,000 (4.5%) showed an effect of 50% or more. Effects have a minus sign here. For the sample, strong results were picked, then their nearest neighbours and some compounds at random.

molecular target: human ether-à-go-go-related gene (hERG) potassium channel (human, UniProt Q12809); assay: primary screen, population patch clamp on CHO cells stably expressing hERG; higher = less effect of the substance
Sequence (Q12809 whole entry, looked up): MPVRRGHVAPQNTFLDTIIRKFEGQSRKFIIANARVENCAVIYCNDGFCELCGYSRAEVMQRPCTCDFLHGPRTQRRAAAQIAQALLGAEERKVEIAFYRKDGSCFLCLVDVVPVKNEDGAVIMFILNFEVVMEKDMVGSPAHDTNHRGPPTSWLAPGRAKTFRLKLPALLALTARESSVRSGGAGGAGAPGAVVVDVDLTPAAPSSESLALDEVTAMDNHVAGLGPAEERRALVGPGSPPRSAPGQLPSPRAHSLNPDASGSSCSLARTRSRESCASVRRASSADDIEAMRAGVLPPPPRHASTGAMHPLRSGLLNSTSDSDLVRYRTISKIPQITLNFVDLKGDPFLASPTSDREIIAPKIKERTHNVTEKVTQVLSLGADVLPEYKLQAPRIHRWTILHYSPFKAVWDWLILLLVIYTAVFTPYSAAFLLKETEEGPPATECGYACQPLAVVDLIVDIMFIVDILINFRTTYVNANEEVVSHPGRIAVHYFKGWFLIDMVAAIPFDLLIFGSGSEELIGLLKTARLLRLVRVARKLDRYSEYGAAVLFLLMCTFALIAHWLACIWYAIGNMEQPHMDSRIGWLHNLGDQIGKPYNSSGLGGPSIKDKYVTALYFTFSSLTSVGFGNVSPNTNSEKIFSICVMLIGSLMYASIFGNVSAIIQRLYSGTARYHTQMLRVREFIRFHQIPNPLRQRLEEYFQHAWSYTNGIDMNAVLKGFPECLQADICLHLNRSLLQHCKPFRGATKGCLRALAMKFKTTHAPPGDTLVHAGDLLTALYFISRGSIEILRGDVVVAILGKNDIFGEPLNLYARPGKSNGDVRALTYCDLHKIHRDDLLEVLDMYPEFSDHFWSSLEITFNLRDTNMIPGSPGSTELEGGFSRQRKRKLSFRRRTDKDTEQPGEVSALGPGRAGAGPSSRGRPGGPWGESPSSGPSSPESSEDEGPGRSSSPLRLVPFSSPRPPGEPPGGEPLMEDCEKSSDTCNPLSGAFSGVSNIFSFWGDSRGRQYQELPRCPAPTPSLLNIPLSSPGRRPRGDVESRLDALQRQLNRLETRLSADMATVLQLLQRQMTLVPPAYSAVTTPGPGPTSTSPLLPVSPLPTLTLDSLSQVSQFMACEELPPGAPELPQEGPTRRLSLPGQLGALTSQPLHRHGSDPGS
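Further: peak tail current of the secondary pulse compared with the same well before compound.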

| Compound | hERG current change (%, negative = inhibition) at 10uM [%] |
| --- | --- |
| COc1ccccc1CC(=O)Nc1cccc(C(=O)Nc2nccs2)c1 | -0.755 |
| CCn1c(C)c(C(C)=O)c(N2CCN(c3cccc(Cl)c3)CC2)nc1=S | -27.6 |
| O=C1COc2ccc(S(=O)(=O)CCC(=O)N3CCN(c4cccc(C(F)(F)F)c4)CC3)cc2N1 | -46.3 |
| CCOc1ccc(NC(=O)CN2C(=O)NC(C)(c3ccc(OC(F)F)cc3)C2=O)cc1 (centres unmarked) | -16.1 |
| CC1(C)CC2CC(C)(CN2C(=O)COC(=O)Cn2[nH]c(=O)c3ccccc3c2=O)C1 (centres unmarked) | 2.26 |
| CC(C(=O)OCC(=O)c1ccc(F)cc1)N1C(=O)C2C3C=CC(C3)C2C1=O (centres unmarked) | -15.4 |
| CSc1nc(N2CCN(Cc3ccc4c(c3)OCO4)CC2)c2ccccc2n1 | -16.7 |
| C/C(=C\c1ccccc1)CN1CCC(C(=O)N2CCC(C)CC2)CC1.O=C(O)C(=O)O | -63 |
| Cc1cc(NC(=O)COc2ccccc2)n(-c2ccccc2)n1 | -22.7 |
| Cc1cc2cc3c(cc2nc1SCC(=O)N1CCOCC1)OCO3 | 2.58 |
| O=c1[nH]c(=O)n(C2CCCCCC2)c(O)c1C=NCc1cccnc1 | -9.79 |
| OCCN(Cc1ccccc1)Cc1ccc(F)c(F)c1 | -14.9 |
| COc1ccc(NC(=O)N(CCCN(C)C)Cc2cc3cc(OC)ccc3[nH]c2=O)cc1 | -38.5 |
| O=C(NCC1CCCO1)C(c1cccs1)N(Cc1cccs1)C(=O)c1ccc(-c2ccccc2)[nH]1 (centres unmarked) | 7.78 |
| O=C(c1cc(COc2cccc(C(F)(F)F)c2)on1)N1CCc2ccccc2C1 | 10.4 |
| CSc1nc(C)c2c(n1)N(c1ccc(O)cc1)CC2 | 4.88 |
| CCCCCC1CC(CC(=O)Nc2ccc([N+](=O)[O-])cc2)C(=O)O1 (centres unmarked) | -50 |
| CC(=O)N1CCN(c2ccc(NC(=O)c3ccc4ccccc4c3)cc2)CC1 | -7.05 |
| CCN1C(=O)/C(=C\c2cccs2)C(C(=O)OC)=C1C | 5.41 |
| COc1ccc(C(=O)NCC(=O)N2CCc3ccccc3C2)cc1 | -2.27 |
| O=c1[nH]c(=O)n(C2CCCCC2)c(O)c1/C=N/N1CCCCC1c1cccnc1 (centres unmarked) | -13.6 |
| Cc1ccc(NC(=O)c2sc3nc(C)nc(N4CCN(c5ccccn5)CC4)c3c2C)c(C)c1 | -40.1 |
| CCOC(=O)c1ccc(NC(=O)c2cccc3c2C(=O)N(CC2CCCO2)C3)cc1 (centres unmarked) | -2.27 |

| Compound | hERG current change (%, negative = inhibition) at 10uM [%] |
| --- | --- |
| COc1cc(/C=C/C(=O)O)cc(S(=O)(=O)Nc2ccccc2SC)c1OC | 15.5 |
| O=C(NNC(=S)NCc1ccco1)c1ccc(Cl)s1 | 14.5 |
| N#Cc1nc(COc2ccccc2Cl)oc1NCc1cccnc1 | -51.2 |
| Cc1ccc2[nH]c3c(=O)n(Cc4ccccn4)cnc3c2c1 | -1.6 |
| COc1ccc(N2CCN(CC(=O)c3ccccc3)CC2)cc1 | 11 |
| Cc1ccccc1OCCOC(=O)c1nc2nccc(C)n2n1 | -14.1 |
| Cc1ccc(C(C(=O)NCC2CCCO2)N(Cc2ccccc2)C(=O)c2ccc(-c3ccccc3)[nH]2)o1 (centres unmarked) | -7.63 |
| CCN(CC)c1ccc(C(=O)c2ccccc2C(=O)O)c(O)c1 | 3.8 |
| NC(=O)CC(NC(=O)Cc1ccc(Cl)cc1)c1ccc(N2CCC(Cc3ccccc3)CC2)c([N+](=O)[O-])c1 (centres unmarked) | 17.7 |
| Cc1cc(=O)oc2cc(OCC(=O)NCCCN3CCCC3=O)ccc12 | 29.5 |
| Cc1ccc(-c2cc(C(=O)NCCc3ccccn3)c3ccccc3n2)c(C)c1 | -51.1 |
| CC(=O)c1cc(F)c(N2CCN(C(=O)c3ccco3)CC2)cc1C | -18.5 |
| COc1ccc(S(=O)(=O)Nc2cc3c4c(c2)CCN4C(=O)CC3)cc1OC | -7.56 |
| COc1ccc(NC(=O)CCOc2ccc(C)cc2)cc1S(=O)(=O)N1CCOCC1 | -34.9 |
| COc1ccc(-n2c(-c3ccc(Br)cc3)nc(=S)c3c2CCCC3)cc1 | -1.32 |
| O=C(O)c1cccnc1SCc1ccccc1 | -1.22 |
| CC1(C)C(=O)Nc2ccccc2N1C(=O)COc1ncnc2c(Cl)cc(Cl)cc12 | -9.51 |
| Cc1nc(SCC(=O)NCc2ccco2)c2c(C)c(C)sc2n1 | -2.85 |
| Cc1c(C(=O)N2CCN(S(C)(=O)=O)CC2)oc2ccccc12 | 3.49 |
| O=C(CCc1nnc2ccc(NCc3ccco3)nn12)Nc1ccc(F)cc1 | -9.82 |
| CC(C)CN1CCC(=O)N([C@H](CO)c2ccccc2)CC1 | 9.33 |
| COc1ccc(C(=O)COC(=O)CNC(=O)c2cccc(OC(F)F)c2)cc1 | -64.6 |
| Cc1cc(C(=O)N2CCN(C/C=C/c3ccccc3)CC2)no1 | -14.5 |

| Compound | hERG current change (%, negative = inhibition) at 10uM [%] |
| --- | --- |
| O=c1[nH]c(N/N=C/c2cc3c(cc2[N+](=O)[O-])OCO3)nc2ccccc12 | -0.00362 |
| O=C(CCOc1ccccc1)OCC(=O)c1cc2ccccc2o1 | -10.3 |
| CCOC(=O)N1CCC(Nc2c(N3CCN(c4cccc(C(F)(F)F)c4)CC3)c(=O)c2=O)CC1 | -76.8 |
| CCOc1ccccc1NC(=O)CCC(=O)Nc1ccc2nc(N3CCN(C)CC3)cc(C)c2c1 | 3.51 |
| C[C@]12C(=O)N(c3ccc(F)cc3)C(=O)N1[C@@H]1c3ccccc3OC[C@@H]1[C@H]2c1ccccc1 | 7.01 |
| CCN1CCN(CCCOc2ccc(-c3ccccc3)cc2)CC1 | -71.9 |
| Cc1cc(Cl)cc(Br)c1OCCNCC(C)O (centres unmarked) | -18.7 |
| O=C(c1ccco1)N1CCN(C(=O)c2cc(-c3ccncc3)nc3ccc(Br)cc23)CC1 | -72.7 |
| Cc1nc2sc(-c3ccccc3)nn2c(=O)c1Br | -1.74 |
| CC(=O)c1csc(CS(=O)(=O)c2ccccn2)n1 | 5.4 |
| COCCn1c(SCC(=O)N2CCCCCC2)nc2c([nH]c3ccccc32)c1=O | -5.06 |
| CC(NC(=O)c1cc(S(=O)(=O)N2CCOCC2)ccc1F)c1ccc(-n2ccnc2)cc1 (centres unmarked) | -72.2 |
| CCN(CC)c1cc(C)c2cc(NC(=O)CNC(C)=O)ccc2n1 | -11.3 |
| Cc1ccccc1NS(=O)(=O)c1ccc(-c2ccc(=O)[nH]n2)o1 | -2.13 |
| C[C@@H]1C=C[C@](Cc2ccccc2)(C(=O)NCCc2c[nH]c3ccccc23)N1C(=O)c1ccccc1 | -7.94 |
| COc1ccccc1C1NC(=O)NC(C)=C1C(=O)OC1CCCCC1 (centres unmarked) | 6.66 |
| Cc1cc(NC(=O)CN2C(=O)CC(c3ccco3)Sc3ccccc32)no1 (centres unmarked) | -61.8 |
| CCOC(=O)CSc1nc2c(c(=O)n1-c1ccc(OC)cc1)SCC2 | -9.55 |
| Cc1ccc(CNC(=S)Nc2ccc(C)c([N+](=O)[O-])c2)cc1 | 17.5 |
| Cc1ccc(C)c(OCC(O)CN2CCC(Cc3ccccc3)CC2)c1.Cl (centres unmarked) | -67.6 |
| COc1cc2c(cc1OC)CN(c1nc(CN3CCOCC3)nc3sc4c(c13)CCCC4)CC2 | -73.6 |
| COc1ccc(-n2c(-c3ccc(Cl)cc3)c[n+]3c2CCc2ccccc2-3)cc1.[Br-] | -78.4 |
| COCCCNC(=O)c1cc(Sc2nnc(C)s2)nc2ccccc12 | 2.3 |

| Compound | hERG current change (%, negative = inhibition) at 10uM [%] |
| --- | --- |
| CC(=O)c1ccc(N2CCN(C(=O)C3(S(=O)(=O)c4ccc(Cl)cc4)CC3)CC2)cc1 | -51.8 |
| COc1ccc(CCNC(=O)c2cc3c(=O)n4ccccc4nc3n(CCN3CCOCC3)c2=N)cc1 | -77.8 |
| O=C(CN1C(=O)C2CC=CCC2C1=O)Nc1nnc(C2CC2)s1 (centres unmarked) | 6.01 |
| CC(NC(=O)C1CCN(S(=O)(=O)N2CCC3(CC2)OCCO3)CC1)c1ccccc1 (centres unmarked) | 20.9 |
| CC1C(=O)N(Cc2ccccc2F)c2ccccc2N1C(=O)c1c(F)cccc1F (centres unmarked) | -6.04 |
| CNS(=O)(=O)c1cccc(C(=O)OCC(=O)NCCCc2ccccc2)c1 | -5.42 |
| O=C(OCn1nnc2ccccc2c1=O)C1CCCCC1 | 5.57 |
| COCC(=O)N1CCC(Oc2ccc(C(=O)N3CCCCCC3)cc2)CC1 | 12.1 |
| CCCC(=O)Nc1ccc(N2CCN(CC)CC2)c(Cl)c1.Cl | -47.8 |
| COc1cc(NC(=O)CCN2CCN(Cc3ccccc3)CC2)cc(OC)c1 | -20.1 |
| Cl.OC(COc1ccc(Cl)cc1)CN1CCC(Cc2ccccc2)CC1 (centres unmarked) | -81.4 |
| Cc1ccc(-n2nc(C(=O)NN)c(C)c(C#N)c2=O)cc1Cl | 14.5 |
| COc1ccc(-c2ccnc3ncnn23)cc1 | -9.61 |
| Cc1ccc(C)c(NS(=O)(=O)c2ccc(NC(=O)CSc3ccc(Cl)cc3)cc2)c1 | 17.8 |
| CS(=O)(=O)N(CC(=O)NCCSCc1cccc(Cl)c1)c1ccccc1F | -20.2 |
| O=C(c1cnn2ccccc12)N(Cc1ccco1)C1CCCC1 | 4.7 |
| O=C(CCS(=O)(=O)c1cccc2nonc12)Nc1ccc(Br)cc1 | 7.91 |
| COC(=O)C1(C)CC1(c1ccccc1)c1ccccc1 (centres unmarked) | -3.98 |
| COC(=O)c1sccc1NC(=O)c1cc(OC)c(OC)c(OC)c1 | 3.09 |
| COc1cccc(N2CCN(c3nc(-c4ccccc4C)cc(=O)[nH]3)CC2)c1 | 3.88 |
